# From PubChem BioAssay AID743395 (Broad Institute, 2014)
# Out of some 1,200 compounds screened, about 480 (40%) were called active. The rule behind the calls is not given here. So high a share suggests a set chosen from earlier hits. A selection follows. Potency and affinity values are given separately.
# Test: viability loss in human hepatoma cells – cell-based, CellTiter-Glo luminescence, cherry-pick, set 2, cytotoxicity control, dose response (AID 743395);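 note: 0% = neutral control wells and -100% = positive control wells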
# Settings: HepG2 viability, CellTiter-Glo ATP luminescence, 72 h; series mostly up to 26 µM; activity change, negative = cytotoxicity: at the top concentration
row,SMILES,"activity change, negative = cytotoxicity"
1,CN(Cc1c(F)cccc1Cl)C(=O)c1ccc(NC(=O)CC2SC(N3CCCCC3)=NC2=O)cc1 (stereo not drawn),-8.12% (inactive)
2,Cc1noc(NS(=O)(=O)c2ccc(N/C=C\C(=O)c3ccccc3)cc2)c1C,-5.75% (inactive)
3,COc1cc(OC)cc(C(=O)NC(=S)Nc2ccc3oc(=O)ccc3c2)c1,7.96% (inactive)
4,Cc1cc2nnc(SCC(=O)NCc3ccco3)n2c2ccccc12,10.6% (inactive)
5,S=C(NCc1ccco1)NCC1CCCO1 (stereo not drawn),-18.5% (inactive)
6,O=C(c1[nH]ncc1-c1ccc(Cl)cc1)C1CO1 (stereo not drawn),-2.79% (inactive)
7,CCCCC1(C2CCCC2)NC(=O)NC1=O (stereo not drawn),5% (inactive)
8,CNS(=O)(=O)c1cccc(C(=O)OCC(=O)c2cc(C)n(CC3CCCO3)c2C)c1 (stereo not drawn),7.11% (inactive)
9,O=Cc1ccccc1OCc1ccc2c(c1)OCO2,1.7% (inactive)
10,CCOC1=C2[C@@H](CN(S(=O)(=O)c3ccc(C)cc3)[C@H]2c2ccc(Cl)cc2)[C@H]2C(=O)N(c3ccccc3)C(=O)[C@H]2C1,-5.52% (inactive)
11,COc1cc(C(=O)c2cocc2C(=O)c2ccc3c(c2)OCO3)cc(OC)c1OC,-22.8% (inactive)
12,COc1ccc(N(C)S(=O)(=O)c2cccc(C(=O)NCC3CCCCC3)c2)cc1,-13.4% (inactive)
13,COCCNC(=O)C1CCCN(C(=O)c2ccc3sccc3c2)CC1 (stereo not drawn),-0.219% (inactive)
14,COCC(=O)N1C[C@@H]2[C@H](c3ccccc31)[C@H](CO)N2Cc1ccc(OC)cc1,11.1% (inactive)
15,COc1ccc2c(c1)[nH]c1c(=O)n(/N=C/c3ccc(OC)c(CN4CCCC4)c3)cnc12,-6.55% (inactive)
16,COc1ccc2c3c([nH]c2c1)[C@H](CO)N(C(=O)Nc1ccc(F)cc1)CC31CCN(S(=O)(=O)c2ccccc2)CC1,-4.51% (inactive)
17,CCCNC(=O)N1CC2(CN(CC3CCCCC3)C2)c2c(n(C)c3cc(OC)ccc23)[C@H]1CO,-7.75% (inactive)
18,COc1ccc2c3c(n(C)c2c1)[C@H](CO)NCC31CCN(Cc2cc(-c3ccccc3)on2)CC1,-16.1% (inactive)
19,Cc1sc(NC(=S)NC(=O)CCc2ccccc2)c(C(N)=O)c1C,-30.3% (inactive)
20,COCCNC(=O)NC12CC3(C)CC(C)(CC(C)(C3)C1)C2,-11.8% (inactive)
21,COc1ccccc1C(=O)Nc1onc(C)c1C#N,-24.7% (inactive)

row,SMILES,"activity change, negative = cytotoxicity"
1,COc1cccc(CNC(=O)CSc2nc3ccc(C)cc3[nH]2)c1,3.46% (inactive)
2,COc1cccc(N2CCN(C(=O)c3ccc(CS(=O)c4ccc(Cl)cc4)o3)CC2)c1 (stereo not drawn),-27.7% (inactive)
3,CC(C)(C)c1csc(NC(=O)Cc2cccs2)n1,-22.9% (inactive)
4,CN1CCN(C(=O)c2ccc(CN(c3ccccc3)S(=O)(=O)c3ccccc3)cc2)CC1,4.86% (inactive)
5,Cc1ccc(S(=O)(=O)N[C@H](C(=O)OCC(=O)NC(=O)C2CCCCC2)C(C)C)cc1,2.53% (inactive)
6,CC(C)c1ccc(NC(=O)CN2C(=O)NC3(CCCCCCC3)C2=O)cc1,-33% (inactive)
7,CSc1ccccc1NC(=O)COC(=O)CCC(=O)c1ccc(F)cc1,-16.4% (inactive)
8,CC(=O)OCCn1c2nc(=O)[nH]c(=O)c-2nc2cc(C)c(C)cc21,-13.6% (inactive)
9,COc1cccc(NC(=O)N(C)C[C@H]2OCc3ccccc3-c3c(n(C)c4ccccc34)C(=O)N([C@H](C)CO)C[C@H]2C)c1,0.205% (inactive)
10,O=C(c1[nH]ncc1-c1cccc(Br)c1)C1CO1 (stereo not drawn),1.28% (inactive)
11,CC(C)CCNC(=O)C(=O)Nc1ccc2c(c1)N(S(=O)(=O)c1cccs1)CCC2,-1.58% (inactive)
12,CCOC(=O)C1=CN(Cc2cccc(I)c2)S(=O)(=O)N(C)C1C (stereo not drawn),-1.74% (inactive)
13,CC(C)c1nc2oc3c(NCCO)ncnc3c2c2c1COC(C)(C)C2,-2.05% (inactive)
14,COc1ccc(-c2cnc3c(NC=O)cc(-c4ccccc4)cn23)cc1OC,-26.2% (inactive)
15,O=CNc1cc(-c2ccc(C(=O)NC3CC3)cc2)cn2c(-c3ccccc3)cnc12,-21.5% (inactive)
16,COc1cc(-c2cnc3c(NC=O)cc(-c4cccc(C(F)(F)F)c4)cn23)cc(OC)c1OC,-1.54% (inactive)
17,O=C(COC(=O)Cc1ccsc1)Nc1cccc(F)c1,12.6% (inactive)
18,COc1cccc2cc(C(=O)NCCN3CCOCC3)c(=O)oc12,-7.51% (inactive)
19,NS(=O)(=O)c1ccc(NC(=O)c2cccc3cc4ccccc4nc23)cc1,-17.1% (inactive)
20,COc1ccccc1OCCNC(=O)CCNC(=O)c1ccccc1OC,20.5% (inactive)
21,O=C1NC(Cc2ccc(O)cc2)c2nc3ccc(Br)cc3c(=O)n2-c2cc3ccccc3cc21 (stereo not drawn),-15.4% (inactive)

row,SMILES,"activity change, negative = cytotoxicity"
1,COc1ccccc1S(=O)(=O)N1CC[C@@H]2[C@@H](CO)N(C)c3ccc(-c4ccc(F)cc4)cc3[C@@H]21,-3.19% [at 7.5 µM] (inactive)
2,COc1ccccc1Cc1c(-c2ccc(Cl)cc2)nc2ccc(Br)cn12,-14.7% (inactive)
3,O=C(O)CCCCCCCCc1cn(Cc2ccc(C(=O)c3ccccc3)cc2)nn1,-20.9% (inactive)
4,CC1CCN(S(=O)(=O)N2CCCC(C(=O)NCc3ccccc3Cl)C2)CC1 (stereo not drawn),5.63% (inactive)
5,C[C@@](Cc1ccc(O)c(O)c1)(NN)C(=O)O,-13% (inactive)
6,COc1ccc(NC(=O)c2cc(C3CC3)on2)c(OC)c1,-10.3% (inactive)
7,Cc1ccc(Nc2nc(CSc3nnc(-c4cccnc4)n3-c3ccccc3F)cs2)cc1,0.425% (inactive)
8,Cc1cc(C(=O)CCC(=O)NC(C)c2ccc(S(N)(=O)=O)cc2)c(C)s1 (stereo not drawn),-14.7% (inactive)
9,Cc1c(Cl)cccc1NC(=O)C1CC(=O)N(C2CCCC2)C1 (stereo not drawn),-4.45% (inactive)
10,COCCNC(=O)C1CCCN(C(=O)c2cc(-c3cccs3)oc2C)CC1 (stereo not drawn),-5.14% (inactive)
11,O=C1NN(c2cccc(Br)c2)C(=O)/C1=C\c1ccc(O)cc1,-6.99% (inactive)
12,Cc1ccc(N2C(=O)c3cccc4c([N+](=O)[O-])ccc(c34)C2=O)c2cccnc12,4.68% (inactive)
13,CCN1C(=O)c2cccc3c(S(=O)(=O)N(C(C)=O)c4ccc(OC(C)=O)cc4)ccc1c23,-11.3% (inactive)
14,O=C1c2cccc3c([N+](=O)[O-])ccc(c23)C(=O)N1Cc1cccnc1,-17% (inactive)
15,CCOc1ccc(NC(=O)c2ccc(NC(=O)CN3C(=O)C(=O)N(CC(C)C)C3=O)cc2)cc1,10.6% (inactive)
16,CC1C2CCC(C2)C1OC(=O)c1ccccc1C(=O)O (stereo not drawn),9.03% (inactive)
17,CCCCn1nc(NC(=O)CC)c2cc3cc(OC)ccc3nc21,6.47% (inactive)
18,O=C1CCC(CCc2nc3ccccc3[nH]2)(c2ccccc2)C(=O)N1 (stereo not drawn),-18.2% (inactive)
19,N#C/C(=C\c1ccccn1)c1nc2ccccc2s1,6.64% (inactive)
20,O=C(C[C@@H]1C[C@H]2c3cc(NC(=O)CC4CC4)ccc3O[C@H]2[C@H](CO)O1)NCc1cccc(F)c1,21.2% (inactive)
21,COC(=O)C1(C)CCCC2(C)C3CCC(C(C)C)C(CO)C3C(CO)CC12 (stereo not drawn),0.453% (inactive)
